According to PubChem BioAssay (NCI):
About 79,000 compounds went through this panel and 15% of them were active in at least one assay; those are over-represented in the sample as a whole. Active and inactive are the calls of the source. Rule as the data show it: active = growth inhibition above about 70%; inactive = the rest.

Key:
[1] = NCI Yeast Anticancer Drug Screen. Data for the rad50 strain (AID 155);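 also: 0% = growth of vehicle-only cultures of the same strain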; conditions: S. cerevisiae rad50 strain growth inhibition, stronger effect = higher value
Summary of the method: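 Genetically altered yeast (DNA repair pathway); compound treatment; growth inhibition vs vehicle ctrl.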

[2] = NCI Yeast Anticancer Drug Screen. Data for the mec2-1 strain (AID 157); conditions: S. cerevisiae mec2-1 strain, stronger effect = higher value
Summary of the method: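 Yeast mec2-1 mutant treated with compound. Readout: growth inhibition vs vehicle controls.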

[3] = NCI Yeast Anticancer Drug Screen. Data for the sgs1 mgt1 strain (AID 161);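 also: 0% = growth of cultures given vehicle only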; conditions: S. cerevisiae sgs1 mgt1 strain, stronger effect = higher value
Summary of the method: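 Test agents were incubated with a DNA-repair-mutant yeast strain. Growth was then read and compared against vehicle-treated controls.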

[4] = NCI Yeast Anticancer Drug Screen. Data for the cln2 rad14 strain (AID 165);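 also: 0% = growth equal to vehicle treated cultures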; conditions: S. cerevisiae cln2 rad14 strain, stronger effect = higher value
Summary of the method: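 cln2 rad14 yeast strain; compound exposure; growth inhibition read vs vehicle controls.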

[5] = NCI Yeast Anticancer Drug Screen. Data for the bub3 strain (AID 167); conditions: S. cerevisiae bub3 mutant strain, stronger effect = higher value
Summary of the method: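 Yeast carrying a defined mutation is treated with each compound, and growth is compared with that of vehicle-exposed cells to give inhibition.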

[6] = NCI Yeast Anticancer Drug Screen. Data for the mlh1 rad18 strain (AID 175); conditions: S. cerevisiae mlh1 rad18 strain growth inhibition, stronger effect = higher value
Summary of the method: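 Yeast w/ defined DNA-repair lesions; compound exposure; growth vs vehicle controls → % inhibition.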

[7] = at 5.0 µM (retest, dose inferred, filed as 0.5)
[8] = at 50.0 µM (retest, dose inferred, filed as 5.0)

Measured: growth inhibition

CCCCC/C(=C/C=C/c1ccc(Cl)cc1)CN(C)C
inactive: [1]; [7] 11% | [2]; [7] 8% | [3]; [7] 49% | [4]; [7] 13% | [5]; [7] 6% | [6]; [7] 7%
active: [1]; [8] 97% | [1]; at 50.0 µM 99.5% | [2]; [8] 98% | [2]; at 50.0 µM 99.8% | [3]; [8] 98% | [3]; at 50.0 µM 99.7% | [4]; [8] 97% | [4]; at 50.0 µM 99.5% | [5]; [8] 98% | [5]; at 50.0 µM 99.8% | [6]; [8] 97% | [6]; at 50.0 µM 99.7%

COc1cc(C(c2ccccc2)c2ccccc2)c2ccccc2c1O
active: [4]; [8] 73% | [5]; [8] 70% | [6]; [8] 75% | [6]; at 50.0 µM 74%
inactive: [1]; [7] 15% | [1]; [8] 51% | [1]; at 50.0 µM 33.3% | [2]; [7] 15% | [2]; [8] 41% | [2]; at 50.0 µM 16.6% | [3]; [7] -17% | [3]; [8] 25% | [3]; at 50.0 µM 61.4% | [4]; [7] 13% | [4]; at 50.0 µM 44.9% | [5]; [7] 8% | [5]; at 50.0 µM 40.2% | [6]; [7] 24%

O=c1ssc(=Nc2ccc(Cl)cc2)n1-c1ccc(Cl)cc1
active: [1]; [7] 77% | [1]; [8] 99% | [1]; at 50.0 µM 98.5% | [2]; [8] 99% | [2]; at 50.0 µM 99.4% | [3]; [7] 95% | [3]; [8] 99% | [3]; at 50.0 µM 98.2% | [4]; [8] 99% | [4]; at 50.0 µM 87.9% | [5]; [7] 74% | [5]; [8] 99% | [5]; at 50.0 µM 99.5% | [6]; [8] 99% | [6]; at 50.0 µM 98%
inactive: [2]; [7] 57% | [4]; [7] 16% | [6]; [7] 30%

CC1=CC(=O)C(O)=C/C1=C\C=C\c1ccccc1
inactive: [1]; [7] 15% | [2]; [7] 23% | [3]; [7] 26% | [3]; at 50.0 µM 49.4% | [4]; [7] 6% | [5]; [7] 11% | [6]; [7] 50%
active: [1]; [8] 98% | [1]; at 50.0 µM 99.2% | [2]; [8] 99% | [2]; at 50.0 µM 99% | [3]; [8] 99% | [4]; [8] 97% | [4]; at 50.0 µM 98.8% | [5]; [8] 98% | [5]; at 50.0 µM 99% | [6]; [8] 98% | [6]; at 50.0 µM 99.2%

CCCNC(=O)c1ccccc1
inactive: [1]; [7] -1% | [1]; [8] -5% | [1]; at 50.0 µM 4% | [2]; [7] 2% | [2]; [8] -2% | [2]; at 50.0 µM 13.2% | [3]; [7] 1% | [3]; [8] -5% | [3]; at 50.0 µM 2.85% | [4]; [7] -6% | [4]; [8] -2% | [5]; [7] -5% | [5]; [8] -9% | [5]; at 50.0 µM 22.7% | [6]; [7] -2% | [6]; [8] -5% | [6]; at 50.0 µM 7.6%
active: [4]; at 50.0 µM 70.8%

Nc1ccccc1/C=C/c1c[nH]c2ccccc12
active: [1]; [8] 97% | [1]; at 50.0 µM 91.6% | [2]; [8] 98% | [2]; at 50.0 µM 97.5% | [3]; [8] 98% | [4]; [8] 98% | [4]; at 50.0 µM 95.6% | [5]; [8] 97% | [5]; at 50.0 µM 97.7% | [6]; [8] 98% | [6]; at 50.0 µM 97.3%
inactive: [1]; [7] 11% | [2]; [7] 4% | [3]; [7] 5% | [3]; at 50.0 µM 53.2% | [4]; [7] -8% | [5]; [7] 28% | [6]; [7] 9%

Oc1ccc(-c2nnc(-c3ccc(Cl)cc3Cl)o2)cc1
active: [1]; [8] 80% | [2]; [8] 82% | [3]; [8] 85% | [4]; [8] 86% | [4]; at 50.0 µM 74.4% | [5]; [8] 91% | [6]; [8] 76%
inactive: [1]; [7] 6% | [1]; at 50.0 µM 54.6% | [2]; [7] 2% | [2]; at 50.0 µM 50.8% | [3]; [7] 0% | [3]; at 50.0 µM 54.2% | [4]; [7] 2% | [5]; [7] 17% | [5]; at 50.0 µM 47.5% | [6]; [7] -2% | [6]; at 50.0 µM 51.8%

CC(OC(=O)Nc1cccc(Cl)c1)c1ccccc1 (centres undefined)
inactive: [1]; [7] 18% | [2]; [7] 8% | [3]; [7] 12% | [4]; [7] 7% | [5]; [7] 11% | [6]; [7] 11%
active: [1]; [8] 99% | [1]; at 50.0 µM 99.2% | [2]; [8] 99% | [2]; at 50.0 µM 99.5% | [3]; [8] 99% | [3]; at 50.0 µM 99.5% | [4]; [8] 99% | [4]; at 50.0 µM 99% | [5]; [8] 99% | [5]; at 50.0 µM 99.7% | [6]; [8] 99% | [6]; at 50.0 µM 99.2%
